# Shown are actives, neighbours in structure and some others; about 21% of the full set was active somewhere.
# NS1 function inh: qHTS Assay for Inhibitors of Influenza NS1 Protein Function | Potency, µM (doses to about 46.1 µM), without a hit: at the highest dose activity, positive = more growth | actives 0.4% (n = 270,000); calls by dose curve; also: potency is read from the fitted curve at half-maximal effect; actives are rising curves; nearly all actives have a fitted effect of over 50% in size
#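 Recovery from NS1-induced slow growth read by OD600 in budding yeast switched to galactose assay medium (pH 6.0, -URA) at 1:100 dilution. Compound 23 nl per well; the matching strain lacking NS1 serves as control.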
# Shiga toxin inh: A qHTS for Small Molecule Inhibitors of Shiga Toxin; Vero cells, Shiga toxin protein synthesis inhibition reporter; AID 2315, 2010; actives 9.2% (n = 290,000); inhibition, % at 38.7 µM; in the data active = inhibition mostly above about 28%, no sharp cut-off; inactive = mostly below about 43%; also: 0% is about no effect
# CHX counter: Cycloheximide Counterscreen for Small Molecule Inhibitors of Shiga Toxin | cell reporter, cycloheximide protein synthesis inhibition counterscreen | actives 12% (n = 300,000) | max response, % | AID 2314, 2010; in the data active = max response mostly above about 13%, no sharp cut-off; inactive = mostly below about 14%; also: read at 38.3 µM for the half of the compounds with a filed dose; 0% is about no effect
# FBPA Giardia inh: qHTS Assay for Inhibitors of Fructose-1,6-bisphosphate Aldolase from Giardia Lamblia; A8B2U2; purified Giardia FBPA; Potency, µM (doses to about 59.6 µM), for inactives: at the highest dose activity, negative = inhibition, hits mostly inhibitors; actives 0.71% (n = 290,000); also: potency is read from the fitted curve at half-maximal effect; % is scaled to controls: 0 for no effect and ±100 for the full control effect; nearly all actives have a fitted effect of over 55% in size
# Target sequence (A8B2U2 whole entry, looked up): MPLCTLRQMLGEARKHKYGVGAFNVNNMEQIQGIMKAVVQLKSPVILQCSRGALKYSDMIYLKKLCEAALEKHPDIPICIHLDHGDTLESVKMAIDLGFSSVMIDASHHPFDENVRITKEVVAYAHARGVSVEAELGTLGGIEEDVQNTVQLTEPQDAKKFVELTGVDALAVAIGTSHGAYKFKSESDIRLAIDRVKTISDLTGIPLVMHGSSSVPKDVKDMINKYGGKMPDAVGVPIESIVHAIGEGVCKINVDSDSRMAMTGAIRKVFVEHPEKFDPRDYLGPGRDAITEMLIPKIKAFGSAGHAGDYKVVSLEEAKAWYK
#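 Giardia FBPA (40 nM reagent) was preincubated 10 min at RT with compound (up to 57.5 uM final), then substrate plus GAPDH/TPI/NAD/arsenate coupling system with diaphorase/resazurin was added; resorufin fluorescence (525/598 nm) was read after 20 min.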
# Pf growth 96h: Primary qHTS for delayed death inhibitors of the malarial parasite plastid, 96 hour incubation. P. falciparum luciferase reporter growth, 96 h. Potency, µM (titrated, usually from 28.7 µM), for inactives: top-dose activity change, negative = inhibition, actives largely listed as inhibitors. actives 6.9% (n = 320,000). AID 504834, 2011; also: potency is read from the fitted curve at half-maximal effect; % is scaled to controls: 0 for no effect and ±100 for the full control effect
#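 Plates of compound plus infected erythrocytes (2% hematocrit, 0.05% parasitemia final) incubate 96 hours, 37 C, 5% CO2. Detection reagent added; reduced luminescence from the parasites' luciferase reporter flags inhibition.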
# Pf growth 48h: Primary qHTS for delayed death inhibitors of the malarial parasite plastid, 48 hour incubation; Potency, µM (series often up to 28.7 µM), for the others: at the highest dose activity change, negative = inhibition, hits mostly inhibitors; actives 5.9% (n = 310,000); P. falciparum luciferase growth in erythrocytes, 48 h; AID 504832, 2011; also: potency is read from the fitted curve at half-maximal effect; % is scaled to controls: 0 for no effect and ±100 for the full control effect
#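 Cell-based growth assay: transgenic P. falciparum expressing firefly luciferase, cultured in red cells within RPMI 1640 containing 0.5% w/v Albumax, 24 mM bicarbonate and gentamycin. A drop in luciferase activity indicates inhibition.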
# * marks the source's active call; other numbers are inactive results; i = inactive; u = inconclusive; x = no result shown; ! = not confirmed by another sample; [ ] = dose if it differs, or a comment. Unless noted, calls follow the shape of the dose curve; as a rule, active = well fitted curve in the direction sought with a large enough effect; inconclusive = small, poorly fitted or top-dose-only effect, or another doubt; inactive = no such curve, though single readings can be large; an effect the other way counts as inactive or inconclusive.
SMILES,NS1 function inh,Shiga toxin inh,CHX counter,FBPA Giardia inh,Pf growth 96h,Pf growth 48h
COc1ccccc1NC(=O)CSc1nn2c(=O)c(C)nnc2s1,0%,-8,7,x,u,14%
Cc1c(C(C)(C)O)[nH]c2ccc(C(F)(F)F)cc12,-101%,17,8.6*,3%,-32%,-5%
CCc1cc(=O)oc2cc(C)cc(OC(C)C(=O)NCCCn3ccnc3)c12 (stereo not given),-13%,8,-6,-12%,u,10µM*
COc1cc(C2CC(=O)N3CN(c4ccccc4C)CSC3=C2C#N)cc(OC)c1OC (stereo not given),-15%,-7,-1,4.5µM*,u,u
CCOc1ccc(OCC(=O)N2CCOCC2)cc1,0%,25,14,-4%,8%,21%
COc1ccc(C(=O)Nc2ccc3c(c2)C(=O)c2ccccc2C3=O)cc1OC,20%,22,31*,-1%,0%,24%
O=C(C1CCN(S(=O)(=O)c2cccc3nsnc23)CC1)N1CCN(c2ccccc2F)CC1,1%,-11,-4,-5%,2.6µM*,-3%
C=CCc1c(C)nc(SC)nc1Nc1ccc(C(=O)O)cc1,-2%,2,-4,13%,-4%,6%
CN(C)C(=O)C(Sc1ccc(S(=O)(=O)N2CCCC2)cn1)c1ccccc1 (stereo not given),x,x,x,x,u,15µM*
COC(=O)c1sc(NC(=O)CSc2nnnn2C)nc1C,-8%,121*,29*,-3%,u,57%
COc1cc(C)ccc1OCCOc1c(C)cccc1Cl,-47%,57*,24*,-4%,56%,13%
Cc1nn(-c2ccccc2)c(Cl)c1/C=N\NC(=O)c1cnccn1,0%,-9,-3,-1%,0%,-4%
CC(C)(C)n1nnnc1C(c1ccccc1F)N(Cc1ccco1)CC1CCCO1 (stereo not given),-30%,9,9,-3%,-18%,13µM*
Cn1nc(-c2ccccc2)c(CN2CCN(c3ncccn3)CC2)c1Cl,-9%,2,2,-1%,u,u
CC(C)(C)c1ccc(C(=O)NC(=O)COC(=O)CCS(=O)(=O)c2ccccc2)cc1,x,x,x,x,49%,14%
CCc1ccc(C(=O)N/N=C/c2ccc(Cl)cc2Cl)nc1,5%,24,18*,0%,25%,67%
CC(C)(CNC(=O)c1cc2c(s1)CCCC2)N1CCOCC1,x,x,x,x,10%,0%
O=C(c1nn(Cc2ccccc2)c(=O)c2ccccc12)N1CCc2ccccc2C1,0%,-17,-4,0%,32%,-1%
Cn1ccnc1-c1nc2ccccc2[nH]c1=O,-9%,-3,-2,-6%,0%,-1%
Cc1ccc(NC(=S)NNC(=O)c2ccccc2O)c(C)c1,-7%,97*,33*,u,-3%[5.75 µM],u
CC(C)=CCCC(C)C1CC[C@@]2(C)C3=C(CC[C@@]12C)C1(C)CCC(O)C(C)(C)C1CC3 (stereo not given in full),x,x,x,-1%,x,x
CC1(C)CCC(=O)N2CC[C@H]3C[C@H](OC(=O)Nc4ccc5c(c4)OCO5)C[C@@H]1[C@H]32,-5%,23*,20*,6%,115%,23%
CCn1ccnc1CN(C)Cc1nc(-c2cccc(Cl)c2)no1,-6%,49,30*,7%,5%,61%
COc1ccccc1CNC(=O)c1ccc(-c2ccccc2Cl)o1,-59%,33,23,-1%,10µM*,-25%
NS(=O)(=O)c1ccc(-c2ccc(/C=N/NC(=O)c3ccccc3O)o2)cc1,2%,32,8,-9%,18%,u
SMILES,NS1 function inh,Shiga toxin inh,CHX counter,FBPA Giardia inh,Pf growth 96h,Pf growth 48h
COc1ccc2c(c1)O[C@@H](c1ccc3c(c1)OCO3)[C@H](OC(=O)NS(=O)(=O)c1ccc(C)cc1)C2=O,x,x,x,3%,x,x
CC(C)c1ccc(NC2CCCN(C(=O)CCN3CCCCO3)C2)cc1 (stereo not given),-13%,-35,1,x,u,11%
Cc1cc2cc(CNC(=S)NCc3ccccc3)ccc2n1C,x,35,-1,-3%,44%,-27%
Cc1ccc2c(C(=O)CSc3ccccc3)c(C)[nH]c2c1,-5%,34,8,6%,37%,37%
COc1cc(OC)cc(-c2nnc(SCC(=O)N(C(C)C)C(C)C)o2)c1,-7%,-4,-2,12%,65%,7.4µM*
Cc1ccc2[nH]cc(CCNS(=O)(=O)c3ccc(F)cc3)c2c1,-5%,-2,-2,-7%,94%,11%
O=C(CCCN1C(=O)c2ccccc2C1=O)Nc1c2c(nc3c1CCC3)CCC2,6%,-11,-1,-2%,0.47µM*,u
CC(C)[C@@H](CO)NC(=O)c1ccc2c3n(nc2c1)-c1ccc(Cl)cc1CO3,-1%,46*,34*,-5%,144%,129%
Cc1ccc(OCC(=O)c2cc(C)n(C)c2C)c([N+](=O)[O-])n1,51%,80*,29*,-29%,-15%,53%
CCCCOc1ccc(C(=O)Nc2cccc(-n3cnnn3)c2)cc1OC,15%,14,1,-2%,9.3µM*,u
N[C@H](C(=O)O)[C@H](N)C(=O)O,-1%,x,x,x,x,x
COc1ccc(OC)c(NC(=O)COc2ccc(Br)cc2)c1,-51%,-1,-1,-5%,-4%,-1%
Cc1cc(C)c[n+](CC(=O)c2ccc(NC(=O)c3ccccc3)cc2)c1,6%,6,1,-2%,27%,u
Cc1nc2cc(C(=O)NCc3cccnc3)ccc2n1-c1ccc(F)cc1F,x,-3,-4,2%,39%[1.15 µM],-1%
O=C(CSc1nc2nc3c(cc2c(=O)n1-c1ccccc1)CCCC3)Nc1cccc2ccccc12,24%,14,-6,1%,5.9µM*,5.9µM*
N#Cc1c(NC(=O)CSc2nc(N)cc(=O)[nH]2)sc2c1CCCCCC2,-15%,-6,-3,-3%,26%,-1%
C/C(=N\NC(=O)c1cccs1)c1c(O)cc(C)oc1=O,-39%,84*,51*,x,u,25%
Nc1ccc(Cc2nc3cc4ccccc4cc3[nH]2)cc1,5%,52*,45*,-7%,45%,40%
Cc1cc(NC(=O)NC(=O)c2ccccc2F)no1,-5%,77*,32*,x,171%,149%
O=C(Nc1ccc(F)cc1)C1CCN(S(=O)(=O)c2ccc3[nH]c(=O)oc3c2)CC1,4%,-2,1,x,13µM*,9%
O=[N+]([O-])c1ccc(O)c(C=Nc2ccc3c(c2)OCO3)c1,-38%,16*,24*,-8%,22%,10%
CC1Sc2ccc(S(=O)(=O)N3CCC(C(=O)Nc4cccc(Cl)c4)CC3)cc2NC1=O (stereo not given),u,-3,-3,x,-6%,u
COC(=O)[C@@H]1C[C@H]2CC[C@H](O)C[C@H]2N1Cc1ccccc1OS(=O)(=O)c1ccc(C)cc1,0%,5,-1,-10%,u,10µM*
Cc1cc(C)cc(NC(=O)C2CCN(S(=O)(=O)c3ccc4[nH]c(=O)ccc4c3)CC2)c1,-2%,-4,-3,-6%,-25%,u

# Source: PubChem BioAssay (National Center for Advancing Translational Sciences (NCATS))
